Like-named read-outs stand apart in the source and are kept apart here. In all, about 13,000 compounds went through this assay and about 3,200 (25%) showed an effect of 50% or more. This is one part of the list.
Test system: P. falciparum stage V gametocytes
Set-up: BacTiter-Glo ATP luminescence viability of purified stage V gametocytes in 384-well plates, per cent inhibition versus DMSO
Conditions: 48 h, 5 µM, inhibitor

SMILES	% Inhibition	% Inhibition (% Inhibition)
CC(CNCc1cn(Cc2cc(Br)cc(Br)c2)c2ccccc12)CNc1cc(=O)c2ccccc2[nH]1 (stereo not shown) [TCMDC-140681]	91.88%	
O=C(Nc1cc(C(F)(F)F)cc(C(F)(F)F)c1)NC1CCC(CN2CCC(c3c[nH]c4ccccc34)CC2)CC1 (stereo not shown) [TCMDC-140180]		75.46%
CCCCC([C@@H](Cc1ccc2ccccc2c1)C(=O)N[C@H](C(=O)NC)C(C)(C)C)N(O)C=O (stereo partly shown) [TCMDC-140405]	29.38%	
N#CCCN1CCN(Cc2cccc(-c3ccc(-c4nc5ccccc5[nH]4)cc3)c2)CC1 [TCMDC-133852]	-22.87%	
CCn1c(SCC(=O)Nc2cc(C(F)(F)F)ccc2Cl)nc2ccccc2c1=O [TCMDC-125426]	3.057%	
O=C(NCCCCN1CCN(CC=Cc2ccccc2)CC1)c1ccc(NC(=O)c2cc(Cl)cc(Cl)c2)cc1 [TCMDC-138216]	-21.85%	
COc1ccc2oc(=O)c(C#N)c(O)c2c1 [TCMDC-131398]	-8.165%	
NC(=NCCc1ccccc1Cl)c1ccc2ccccc2c1 [TCMDC-137524]	-3.713%	
O=C(Nc1ccc(C(F)(F)F)cc1)c1cccc(S(=O)(=O)NC2CCN(CC3CCCCC3)CC2)c1 [TCMDC-133671]	8.091%	
Oc1cc(Nc2ccnc3cc(-c4ccc(CN5CCCCC5)o4)c(Cl)cc23)c(Cl)cc1F [TCMDC-138470]	7.124%	
CNC(=O)C1Cc2c([nH]c3cc(Br)ccc23)C2(CCN(CCc3ccccc3)CC2)N1 (stereo not shown) [TCMDC-141261]	85.59%	
NC1CCN(c2nc(NCCCc3ccc(O)cc3)nc(NCc3ccccc3-c3ccccc3)n2)CC1 [TCMDC-133390]	36.08%	
CCCC(CNCc1ccccc1)CNc1cc(=O)c2ccccc2[nH]1 (stereo not shown) [TCMDC-139434]	43.59%	
O=C(/C=C/c1ccc(Cl)c(Cl)c1)N1CCC(CN2CCC(c3c(-c4ccc(F)cc4)[nH]c4ccccc34)CC2)CC1 [TCMDC-140654]	18.04%	
CN1CCC(N2CCN(Cc3ccc(-c4ccc(-c5nc6ccc(F)cc6[nH]5)s4)cc3)CC2)CC1 [TCMDC-133859]	93.67%	
O=C1OC2(CN1CC1CCN(Cc3ccc(-n4ccnc4)cc3)C1)c1ccccc1-c1ccccc12 (stereo not shown) [TCMDC-136314]	22.25%	
COc1ccc(C(=O)N2CCN(c3ccc([N+](=O)[O-])c(NC4CC4)c3)CC2)cc1Br [TCMDC-123659]	105.4%	
Oc1c(Br)cc2oc3c(c2c1CNCc1ccccc1)CCCC3 [TCMDC-124248]	19.71%	
Oc1c(CN2CCC(Cc3ccccc3)CC2)cc(Cl)c2cccnc12 [TCMDC-124594]	97.81%	
C[C@@]12C[C@@H](Nc3nc(NCCc4ccc(O)cc4)nc(N4CCNCC4)n3)C[C@@H](C1)c1cccc(Cl)c1O2 [TCMDC-134047]	-6.304%	
CCC(C)NC(=O)Nc1cccc(-c2cccc(-c3nc4c(C)cccc4[nH]3)c2)c1 (stereo not shown) [TCMDC-133239]	36.1%	
O=C(NCc1cccc(C(F)(F)F)c1)c1ccc(-c2nc3cc(F)c(F)cc3[nH]2)cc1 [TCMDC-140461]	13.57%	

SMILES	% Inhibition	% Inhibition (% Inhibition)
CC[C@H]1CN2CC[C@H]1C[C@H]2[C@H](O)c1ccnc2ccc(OC)cc12 [TCMDC-123485]	-3.295%	
Cc1cc(N2CCOCC2)nc(Nc2ccc(NC(=O)c3cccc4ccccc34)cc2)n1 [TCMDC-124962]	3.103%	
COc1ccccc1-n1c(SCC(=O)c2ccc3c(c2)CC(=O)N3C)nnc1-c1cccs1 [TCMDC-124819]	56.33%	
O=C(C=Cc1cccc(Cl)c1Cl)NC1CCC(CN2CCC(c3c[nH]c4ccccc34)CC2)CC1 (stereo not shown) [TCMDC-139910]		41.2%
COc1c(C2CCN(CCN3CCC(NC(=O)c4ccc(-c5ccc(C(F)(F)F)cc5)cc4)CC3)CC2)ccc2c1CCCC2 [TCMDC-138857]	16.95%	
CCOc1cc(Cc2cnc(N)nc2N)cc(OCC)c1O [TCMDC-137181]	40.77%	
COC(=O)C1(NC(=O)c2ccc(-n3nc(C)c(-c4ccccc4)c3N)cc2)CCCC1 [TCMDC-134041]	30.38%	
O=C(Nc1ccccc1OC(F)(F)F)NC1CCC(CN2CCC(c3c[nH]c4ccccc34)CC2)CC1 (stereo not shown) [TCMDC-140203]		-4.21%
COc1cccc(CNC(=O)c2cnc(N3CCN(c4ccncc4)CC3)c(Cl)c2)c1 [TCMDC-134628]	35.94%	
Cc1ccc2nc3sc(C(=O)NCCCN4CCC(N5CCCCC5)CC4)cc3cc2c1 [TCMDC-125157]	73.7%	
COc1ccc(N2C(=O)C3C(C2=O)C2(C)c4ccccc4C3(C)c3ccccc32)c([N+](=O)[O-])c1 (stereo not shown) [TCMDC-125621]	9.788%	
Cc1cccc2c3c([nH]c12)C1(CCN(CCc2ccccc2)CC1)NC(C(=O)NCc1ccccc1)C3 (stereo not drawn) [TCMDC-141245]	-39.36%	
O=C(/C=C/c1ccc(Cl)cc1Cl)N1CCC(CCN2CCC(c3c[nH]c4ccccc34)CC2)CC1 [TCMDC-139711]	81.98%	
O=C(Nc1cc(C(F)(F)F)cc(C(F)(F)F)c1)NC1CCC(CN2CCC(c3c[nH]c4ccccc34)CC2)CC1 (stereo not shown) [TCMDC-140199]		-51.42%
Cn1ncc2c3c(CCN4CCC(NCc5cc6c(cn5)OCC6)CC4)c(Cl)cnc3ccc21 [TCMDC-136024]	-18.24%	
CCCCCCN1CCCN(Cc2ccc(C(=O)Nc3ccc(C)c(F)c3)cc2)CC1 [TCMDC-136411]	22.16%	
CCc1ccc(O)c(-c2cc(C(=O)Nc3cccnc3)[nH]n2)c1 [TCMDC-125321]	-26.21%	
Cc1cc([N+](=O)[O-])ccc1NC(=O)Nc1cccc(C(F)(F)F)c1 [TCMDC-124561]	-49.1%	
O=C(Nc1ccccc1OC(F)(F)F)NC1CCC(CN2CCC(c3c[nH]c4ccccc34)CC2)CC1 (stereo not shown) [TCMDC-140185]		-31.33%
O=C(/C=C/c1c(Cl)cccc1Cl)NC1CCC(CN2CCC(c3c[nH]c4ccccc34)CC2)CC1 (stereo not shown) [TCMDC-139858]		-12.84%
O=C(Nc1cccnc1)c1ccc(-c2cc3ccncc3cc2OC2CCNCC2)s1 [TCMDC-134228]	62.63%	
FC(F)(F)c1ccc2[nH]c(-c3ccc(-c4ccc(CN5CCN(c6ccncc6)CC5)cc4)s3)nc2c1.O=C(O)C(F)(F)F [TCMDC-132920]	-8.718%	

SMILES	% Inhibition	% Inhibition (% Inhibition)
Cc1cccc(NC(=O)c2ccc(C(=O)NC3CCN(CC4CCCCC4)CC3)cc2)c1 [TCMDC-136748]	-45.39%	
COc1cc2nc(C)nc(Nc3ccc4c(ccn4Cc4ccccc4)c3)c2cc1OC [TCMDC-131924]	19.01%	
COc1ccc2nccc([C@@H](O)CN3CCC(NCc4ccc5sc(=O)[nH]c5c4)CC3)c2c1 [TCMDC-141199]	32.68%	
O=C(NC1CCN(c2ccnc(Nc3ccc(F)cc3)n2)C1)c1cc2ccccc2s1 (stereo not drawn) [TCMDC-133599]	10.95%	
O=C(NCCc1ccc(Cl)c(Cl)c1)c1ccc(CNC(=O)c2ccc(O)c(-c3ccc(Cl)c(Cl)c3)c2)cc1 [TCMDC-140872]	8.428%	
c1cc(CNCCN2CCNCC2)cc(-c2cccc(-c3nc4ccccc4[nH]3)c2)c1 [TCMDC-132859]	95.66%	
CC(CON1C(N)=NC(N)=NC1(C)C)c1ccc(Cl)cc1Cl (stereo not shown) [TCMDC-131687]	1.916%	
CCc1sc(N2CCN(C)CC2)nc1C(=O)NCCc1ccc(Cl)c(Cl)c1 [TCMDC-134296]	25.24%	
CN(C)c1ccc(-c2ccc(C(=O)NC3CCN(Cc4ccccc4)CC3)s2)cc1 [TCMDC-134367]	44.5%	
Cc1nnnn1-c1ccc(C(=O)N2CCC3(CC2)CN(Cc2ccc(Cl)c(Cl)c2)C(=O)O3)cc1 [TCMDC-141691]	-63.06%	
CCOC(=O)c1ccc(OCCOc2ccccc2)cc1 [TCMDC-125533]	1.604%	
COc1cc(OC)cc(C(=O)N2CCOC(CCN3CCC(c4ccccc4)CC3)(c3ccc(Cl)c(Cl)c3)C2)c1 (stereo not shown) [TCMDC-135348]	-85.08%	
O=C(/C=C/c1c(Cl)cccc1Cl)NC1CCC(CN2CCC(c3c[nH]c4ccccc34)CC2)CC1 (stereo not shown) [TCMDC-139856]		7.287%
O=C(Nc1cccc(-c2cccc(-c3nc4ccccc4[nH]3)c2)c1)c1cccnc1 [TCMDC-136928]	76.9%	
Cc1ccccc1C1CCN(C2CCC(NC(=O)c3ccc4c(c3)-c3nocc3C(C)O4)CC2)CC1 (stereo not drawn) [TCMDC-134101]	-36.23%	
N#Cc1cccc(CN(Cc2ccc(Cl)c(Cl)c2)S(=O)(=O)c2cccc([N+](=O)[O-])c2)c1 [TCMDC-141594]	51.09%	
COc1ccc(-c2cc(-c3nc4ccc(C(=O)N5CCOCC5)cc4[nH]3)c(=O)n(C)c2)cc1OC [TCMDC-135055]	52.78%	
CC(NC(C)c1cccc(Cl)c1)C(=O)Nc1cc(C(F)(F)F)ccc1N1CCOCC1 (stereo not drawn) [TCMDC-125061]	-33.15%	
COc1ccc(-n2nc(C(=O)NCc3ccccc3OC)c3ccccc3c2=O)cc1 [TCMDC-125443]	-5.134%	
CCOC(=O)C1=C(C)NC(C)=C(C(=O)OCC)C1(C(=O)OCc1ccccc1)c1cccc(C(F)(F)F)c1 [TCMDC-132060]	-16.58%	

— PMC4552634, “A New Set of Chemical Starting Points with Plasmodium falciparum Transmission-Blocking Potential for Antimalarial Drug Discovery” (PLoS ONE, 2015)
